Only some compounds are listed: those with a hit (about 21% of all), similar ones and a draw of the others.
Shiga inhibitor = Shiga toxin inhibition | Vero cells, Shiga toxin protein synthesis inhibition reporter | inhibition, % at 38.7 µM | actives 9.2% (n = 290,000); in the data active = inhibition mostly above about 28%, no sharp cut-off; inactive = mostly below about 43%; also: 0% is about no effect
CHX counter = affects cycloheximide protein synthesis inhibition readout, counter-screen | cell reporter, cycloheximide protein synthesis inhibition counterscreen | max response, % | actives 12% (n = 300,000); in the data active = max response mostly above about 13%, no sharp cut-off; inactive = mostly below about 14%; also: read at 38.3 µM for the half of the compounds with a filed dose; 0% is about no effect
SARS PLP yeast = SARS-CoV PLP inhibition in yeast | S. cerevisiae expressing SARS-CoV PLpro, growth rescue | Potency, µM (doses to about 32.9 µM), inactives show at the top dose activity, positive = growth rescue, most hits filed as activators | actives 0.19% (n = 330,000); calls by dose curve; also: potency is read from the fitted curve at half-maximal effect; 0% is about no effect; nearly all actives have a fitted effect of over 55% in size
NS1 inh = blocks influenza NS1 protein function; Potency, µM (titrated, usually from 46.1 µM), without a hit: top-dose activity, positive = more growth; actives 0.4% (n = 270,000); AID 2326; calls by dose curve; also: potency is read from the fitted curve at half-maximal effect; actives are rising curves; nearly all actives have a fitted effect of over 50% in size
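A cell-based growth assay was used: compounds that relieve NS1-induced slow growth of budding yeast raise OD600. Assay medium was yeast nitrogen base with ammonium sulphate and -URA supplement, pH 6.0, with 2% galactose.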
Pf growth 48h = P. falciparum growth inhibition at 48 hours (one generation); Potency, µM (top dose mostly 28.7 µM), inactives show at the highest dose activity change, negative = inhibition, hits mostly inhibitors; P. falciparum luciferase growth in erythrocytes, 48 h; AID 504832; actives 5.9% (n = 310,000); also: potency is read from the fitted curve at half-maximal effect; % is scaled to controls: 0 for no effect and ±100 for the full control effect
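Growth was read as firefly luciferase luminescence after a 48 h, 37 C, 5% CO2 exposure of compounds to reporter-bearing P. falciparum cultures (0.1% parasitemia, 2% hematocrit final) in Albumax-supplemented RPMI 1640.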
Pf growth 96h = P. falciparum growth inhibition at 96 hour, primary screen for plastid delayed-death inhibitors. P. falciparum luciferase reporter growth, 96 h. actives 6.9% (n = 320,000). Potency, µM (top dose mostly 28.7 µM), for the others: at the top dose activity change, negative = inhibition, usual class: inhibitors. AID 504834; also: potency is read from the fitted curve at half-maximal effect; % is scaled to controls: 0 for no effect and ±100 for the full control effect
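P. falciparum expressing integrated firefly luciferase, in erythrocytes at 2% hematocrit, 0.05% parasitemia, incubated with compounds 96 h at 37 C, 5% CO2. Growth inhibition read as loss of luminescence; two-generation exposure targets delayed-death apicoplast inhibitors.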
Starred values were filed as active, the others as inactive; i = inactive; ? = inconclusive; nt = no result given; [ ] = remark or other dose. Unless noted, calls follow the shape of the dose curve; as a rule, active = well fitted inhibition curve with a large enough effect; inconclusive = small, poorly fitted or top-dose-only effect, or another doubt; inactive = no such curve, though single readings can be large or run the other way.

SMILES	Shiga inhibitor	CHX counter	SARS PLP yeast	NS1 inh	Pf growth 48h	Pf growth 96h
COc1ccc([C@@H]2[C@@H]3C(=O)N(C(C)(C)C)C(=O)[C@@H]3[C@]3(C)C(=O)N(c4ccc(C(F)(F)F)cc4)C(=O)N23)cc1	24*	21*	-9%	-15%	?	?
CC1=C2C(=O)[C@@H]3[C@@H](CC=C4C[C@@H](O)CC[C@@]43C)[C@H]2CC[C@@]12O[C@H]1C[C@H](C)CN[C@H]1[C@@H]2C	nt	nt	nt	-13%	nt	nt
COc1ccc(CCNC(=O)CSc2nn(-c3ccccc3)c(=S)s2)cc1OC	-14	-4	-18%	-2%	10µM*	?
Cc1ccc(C(NC(=O)/C=C\c2ccc3c(c2)OCO3)C(=O)Nc2ccc3c(c2)OCO3)cc1 (stereo not given)	-6	9	-2%	2%	-25%	-5%
O=C1c2ccccc2C(=O)N1CCCCN(C(=O)c1cc2ccccc2oc1=O)c1ccc(F)cc1F	74*	60*	8%	12%	8%	13%
CCN1CCN(c2ncnc3c2sc(=S)n3-c2ccccc2)CC1	-10	-2	6%	?	8%	?
CC(C)=CCN1CCN(Cc2cc(C(C)C)n[nH]2)CC1CCO (stereo not given)	-4	-3	0%	2%	2%	?
COc1ccc(S(=O)(=O)NC(CC(C)C)C(=O)NC(C)c2cccs2)cc1 (stereo not given)	nt	nt	-1%	nt	?	?
CCOC(=O)Cc1csc(NC(=O)c2ccc(NC(C)=O)cc2)n1	29	4	-6%	5%	-6%	-17%
O=C(c1ccc2c(c1)OCO2)C1CCCN(C(=O)c2cnn(Cc3ccccc3)c2)C1 (stereo not given)	38*	21*	-2%	-4%	-6%	429%
COc1ccc2c(c1OC)C(=O)OC2Nc1nc(-c2ccc(-c3ccccc3)cc2)cs1 (stereo not given)	121*	80*	-85%	-23%	425%	i
COc1ccc(-c2nc(N)c(C#N)c(-c3cccnc3)c2C)cc1	-11	-4	0%	-31%	?	?
COc1cccc(NC(=O)CN(C)C(C)C(=O)Nc2ccc(S(=O)(=O)N3CCCC3)cc2)c1 (stereo not given)	-7	-2	0%	-10%	9.3µM*	4.7µM*
COc1ccc(/C=N/NC(=O)c2ccco2)cc1Cn1nc(C)cc1C	67*	34*	5%	3%	13%	-13%
COc1cccc2sc(NC(=O)c3ccc(Br)s3)nc12	72	32*	-6%	-3%	nt	22%
COc1ccc(C(=O)N2CCc3ccccc32)cc1	46*	30*	11%	-13%	11%	-29%
CCCN(CCC)c1ncnc2c1cnn2-c1ccc(OC)cc1	66*	30*	1%	-82%	131%	17%
Cc1cc(C)c(NC(=O)C2CC3CCC2C3)c(C)c1 (stereo not given)	33	15*	-1%	10%	10µM*	25%
O=[N+]([O-])c1cccc(/C=C/c2ccc3cccc(O)c3n2)c1	107*	35*	-2%	-2%	12%[0.00184 µM]	?
Cc1cccc2sc(NC(=O)Cn3cccc3)nc12	8	-2	-35%	-16%	5%	-7%
O=C(NCCN1CCc2ccccc2C1)Nc1ccc(F)cc1	1	1	8%	-5%	-15%	-2%
CCOc1ccc(-c2cn(CCC#N)cn2)cc1	18	15*	3%	-5%	30%	6.6µM*
CCNC(=S)N(CCCO)Cc1cc2cc3c(cc2[nH]c1=O)OCCO3	-19	1	-9%	-1%	50%	?
O=C(/C=C/c1ccccc1)NC(=S)Nc1ncccn1	51*	25*	-1%	-3%	0%	-3%
O=C(CNC(=O)Cc1ccccc1)NCC(=O)N1CCCCC1	-30	1	29%	1%	12%	40%
SMILES	Shiga inhibitor	CHX counter	SARS PLP yeast	NS1 inh	Pf growth 48h	Pf growth 96h
COc1ccc(-c2c3c(=O)n(C)c(=O)n(C)c3cn2-c2cc(OC)ccc2OC)cc1	-12	14	0%	-38%	13µM*	-4%[5.75 µM]
CC(/C=N/NC(=O)c1ccccn1)=C\c1ccco1	94*	33*	-2%	-7%	114%	-14%
Cn1nc(-c2ccccc2)cc1NC(=O)Nc1ccccc1F	57	36*	0%	1%	60%	50%
O=C(OCc1ccccc1)C1CCCN1C(=O)c1ccccc1[N+](=O)[O-] (stereo not given)	3	16	1%	?	-1%	0%
Cc1ccc(CNC(=O)CCc2nnc3ccc(N4CCC5(CC4)OCCO5)nn23)cc1	-4	1	6%	-3%	-4%	-3%
CC(C)C(CCNCc1ccccn1)c1ccc(Cl)cc1 (stereo not given)	3	-3	-1%	0%	?	?
COc1ccc(CCNC(=O)C/C(C)=N/NC(=O)c2ccc(N)cc2)cc1OC	27	12*	0%	-1%	40%	?
COc1cc(/C=C2\CCOC2=O)cc(OC)c1OC	-10	2	2%	3%	0%	-17%
CCNC(=O)[C@H]1O[C@@H](n2cnc3c(N)ncnc32)[C@H](O)[C@H]1O	nt	nt	nt	-8%	nt	nt
COc1cccc(CN2C(=O)c3cccc(N)c3C2=O)c1	14	1	-7%	-39%	27%	24%
COc1ccc(N/N=C(/C(C)=O)N2CCCc3ccccc32)cc1	43	11	0%	-42%	4%	12µM*
CN(C)S(=O)(=O)Nc1ccc2c(c1)Cc1ccccc1-2	107*	29*	-5%	-11%	57%	nt
CC1CCN(C(=O)CNC(=O)Cc2ccccc2)CC1	30*	23*	-2%	-3%	28%	55%
O=C(NCCc1ccccc1)c1ccc(NC(=O)c2cccnc2)cc1	37*	23*	1%	5%	-11%	-16%
O=C1c2ccccc2C(=O)N1Cc1nc(-c2cccnc2)no1	nt	nt	nt	0%	nt	nt
O=C(COc1ccccc1)N1CCN(C(=O)c2ccc([N+](=O)[O-])cc2)CC1	36	48*	0%	-3%	167%	53%
Cc1cc(C(=O)NN=C2CCCC2)c2ccccc2n1	nt	nt	-2%	nt	-2%	-1%
CSc1ccccc1OCc1cc(C(=O)NCc2ccc(C)s2)no1	41*	23*	-1%	-7%	-9%	-19%
O=C(Cn1c2ccc(F)cc2c2nc3n(c(=O)c21)CCS3)NCC1CCCO1 (stereo not given)	-8	9	2%	0%	8%	21%
Cc1ccc(C)c(CSc2nnc(-c3cccnc3)o2)c1	-2	1	-7%	-69%	?	13µM*
Cc1ccc(C(=O)N[C@H](C(=O)OCc2nnc(-c3ccccc3)o2)C(C)C)cc1	24	26*	-1%	-4%	-29%	-17%
CCC(=O)c1ccc(N2CCC(C)CC2)c(F)c1	36*	30*	4%	1%	10%	9%

Screening data: PubChem, National Center for Advancing Translational Sciences (NCATS)
